Test results from PubChem BioAssay AID624351 (Southern Research Specialized Biocontainment Screening …, 2012).
Several values for one entry are separate records, joined by “and”; a condition that tells them apart may be missing. Equal values may be shown once. In all, about 2,400 compounds went through this assay and about 1,400 (58%) were called active.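 How the source made its calls: active means inhibition of 30% or more at any tested dose; inconclusive means primary hits over the limit that were never retested; inactive means the rest.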 The set was probably picked from earlier hits. This is one part of the list.

Experiment: ADP Hunter readout inhibition without MgcRacGAP – biochemical, coupled enzyme counter-screen, artefact control for MgcRacGAP inhibitor project, dose response (AID 624351);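 further: signal is the ADP detection kit reading of free GDP without any GAP enzyme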;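 on inhibition: 0% = median positive control wells and 100% = median negative control wells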
Conditions: fluorescence, no MgcRacGAP; series mostly up to 80 µM; inhibition: at the top concentration

SMILES | IC50 | inhibition
Cc1ccc(CN2CCN(Cc3ccccc3F)CC2)cc1 | – | 25.6% (inactive)
Cc1ccc(OCC(=O)N2CCN(Cc3ccc([N+](=O)[O-])cc3)CC2)cc1 | – | 11.2% (inactive)
COc1ccc(/C=C2/C(=O)NC(=O)N(c3ccc(C)c(C)c3)C2=O)cc1CN1C(=O)c2ccccc2C1=O | – | 3.7% (inactive)
O=[N+]([O-])c1ccc2c(c1)Cc1cc(O)ccc1-2 | 24.5 µM (active) | –
CCN(CCCl)c1cc(CN(C)C)cc(NC(=O)c2ccc(C(=O)Nc3cc(CN(C)C)cc(N(CC)CCCl)c3)cc2)c1 | – | 2.58% (inactive)
CSc1nc(N)c(N=Nc2ccc([As](=O)(O)O)cc2)c(=O)[nH]1 | – | 5.1% (inactive)
O=C(O)Cn1cc(/C=C2\C(=O)NC(=O)N(c3ccc(Cl)cc3)C2=O)c2ccccc21 | – | 0.89% (inactive)
Cc1cc(/C=C2\C(=O)NC(=O)N(c3ccccc3F)C2=O)c(C)n1-c1cc(C(=O)O)cc(C(=O)O)c1 | – | -1.62% (inactive)
COc1ccc(CCNCc2ccccc2)cc1 | – | 14.1% (inactive)
CC[N+](C)(CC)CCCCOc1ccc2c(c1)C(=O)c1cc(OCCCC[N+](C)(CC)CC)ccc1-2 | – | -3.48% (inactive)
COc1ccc(/C=C2\C(=O)NC(=S)N(C)C2=O)cc1C | – | 6.6% (inactive)
CN(C)[C@@H]1C(=O)C(C(N)=O)=C(O)[C@@]2(O)C(=O)C3=C(O)c4c(O)cccc4[C@@](C)(O)[C@H]3[C@H](O)[C@@H]12 | – | -9.39% [at 5 µM] (inactive)
O=C1NC(=O)C(=Cc2coc3ccc(O)cc3c2=O)C(=O)N1 | – | 6.5% (inactive)
CN1CCN(c2ccc(N)c(N3CCN(C)CC3)c2)CC1 | 56 µM (active) | –
COc1cc(N2CCOCC2)ccc1/C=C1\C(=O)NC(=O)N(Cc2cccs2)C1=O | – | 4.76% (inactive)
Cc1cc(/C=C2\C(=O)NC(=O)N(c3ccc(Br)cc3)C2=O)c(C)n1-c1cc(C(=O)O)cc(C(=O)O)c1 | – | -1.86% (inactive)
C1=Cc2ccccc2Nc2ccccc21 | 12.4 µM (active) | –
Cc1cccc(OCC(=O)N2CCN(Cc3ccncc3)CC2)c1 | – | 26.2% (inactive)
NC(N)=N/N=C/c1ccc(N(c2ccccc2)c2ccccc2)cc1 | – | 9.2% (inactive)
COc1ccc(-n2c(/C=C/c3ccc(O)c(OC)c3)nc3ccccc3c2=O)cc1 | 43.2 µM (active) | –
COc1ccc(CN2CCN(Cc3ccccc3OC)CC2)cc1 | – | 26.5% (inactive)
O=c1c2ccccc2nc(/C=C/c2ccc(O)cc2)n1-c1ccccc1O | 60.4 µM (active) | –

SMILES | IC50 | inhibition
Clc1ccc(OCC#CCN2CCCCCC2)cc1 | – | 12.5% (inactive)
COc1ccccc1OCC#CCN1CCCC(C)C1 (stereo unspecified) | – | 14.2% (inactive)
NCCc1cc(O)c(O)cc1O | – | -8.6% [at 5 µM] (inactive) and -17.1% [at 5 µM] (inactive)
CCN1CCN(CC(c2ccccc2)c2ccccc2)CC1 | – | 21.3% (inactive)
Cn1cccc1/C=C1\C(=O)NC(=O)N(Cc2ccco2)C1=O | – | 4.1% (inactive)
CC1=NCCc2c1[nH]c1cc(O)ccc21 | 10.2 µM (active) | –
Cc1ccc(OCC(=O)N2CCN(CC3CC4C=CC3C4)CC2)cc1 (stereo unspecified) | – | 4.58% (inactive)
COc1cc2c(ccc3c4cc(OC)c(OC)cc4c[n+](C)c23)cc1O | – | 25.9% (inactive)
Nc1ccc2c3c(cccc13)-c1ccccc1-2 | 55.5 µM (active) | –
COc1ccc(OC)c(N2C(=O)NC(=O)/C(=C/c3ccc([N+](=O)[O-])s3)C2=O)c1 | – | 4.62% (inactive)
CCc1c(C)nc(N)nc1N1N=C1SC(C(C)=O)C(C)=O | – | 12.9% (inactive)
CCN1CCN(c2ccc(N)c(C)c2)CC1 | 45.2 µM (active) | –
COc1ccccc1-n1c(O)c(/C=C2\C=Nc3ccccc32)c(=O)[nH]c1=O | – | -3.18% (inactive)
O=C1NC(=O)N(c2ccc3c(c2)OCO3)C(=O)/C1=C\c1ccc(-c2ccccc2C(=O)O)o1 | – | 2.82% (inactive)
COc1cc(OC)c(OC)cc1/C=C1\C(=O)NC(=O)N(Cc2ccccc2)C1=O | – | 6.49% (inactive)
COc1cc(N2CCOCC2)ccc1/C=C1\C(=O)NC(=O)N(Cc2ccc3c(c2)OCO3)C1=O | – | 4.02% (inactive)
CCN(CC)c1ccc(/C=C2/C(=O)NC(=O)N(Cc3ccco3)C2=O)cc1 | – | -0.29% (inactive)
Cc1cc(N(C)C)ccc1N=Nc1ccc(N)cc1 | 33.7 µM (active) | –
COc1cc(/C=C2/C(=O)NC(=O)N(c3ccccc3)C2=O)ccc1O | – | 20.2% (inactive)
Cc1ccc(N2C(=O)NC(=O)/C(=C/c3ccoc3)C2=O)cc1 | – | 1.28% (inactive)
C=CCN1C(=O)NC(=O)/C(=C/C=C/c2ccccc2)C1=O | – | -1.77% (inactive)
CN(C)c1ccc(NC(=O)CN2C(=O)CN=C(c3ccccc3)c3ccccc32)cc1 | 73.3 µM (active) | –

SMILES | IC50 | inhibition
Nc1ccc(-c2ccc(N)cc2)cc1 | 8 µM (active) | –
O=C(O)CCn1cc(C=C2C(=O)NC(=S)NC2=O)c(-c2cccc(Br)c2)n1 | – | 2.64% (inactive)
CCc1ccc(N2C(=O)NC(=O)/C(=C\c3cc(C)n(-c4cc(C(=O)O)cc(C(=O)O)c4)c3C)C2=O)cc1 | – | -1.7% (inactive)
O=C1CN(O)C(c2ccccc2)=c2cc(Br)ccc2=N1 | – | -8.57% (inactive)
O=C(O)c1ccc(-n2c(O)c(/C=C3\C=Nc4ccccc43)c(=O)[nH]c2=O)cc1 | – | 4.69% (inactive)
CN(C)C1C(=O)C(C(N)=O)=C(O)C2(O)C(=O)C3=C(O)c4c(O)cccc4C(C)(O)C3C(O)C12 (stereo unspecified) | – | -11.3% (inactive)
CN1C2CCC1/C(=C/c1ccccn1)C(=O)/C2=C\c1ccccn1 | – | 1.44% (inactive)
O=C(O)CCn1cc(C=C2C(=O)NC(=O)NC2=O)c(-c2ccc(Br)cc2)n1 | – | 2% (inactive)
COc1ccccc1OCC#CCN1CCCC1 | – | 13.8% (inactive)
CC1CN1P(=O)(Oc1ccc2ccccc2c1)N1CC1C (stereo unspecified) | – | 26.3% (inactive)
CC1CCCCN1Cc1cccnc1 (stereo unspecified) | – | 21.8% (inactive)
CN(C)c1ccc(/C=C/C=C/c2sc3ccccc3[n+]2C)cc1 | 70.2 µM (active) | –
C=CCN1C(=O)/C(=C/c2ccc(Br)s2)C(=O)NC1=S | – | 1.24% (inactive)
O=C(CNC1CCCC1)Nc1ccc(N2CCCCCC2)cc1 | – | 23.6% (inactive)
COc1cc(C=C2C(=O)NC(=O)NC2=O)ccc1OCc1ccc([N+](=O)[O-])cc1 | – | 3.37% (inactive)
Nc1ccc(N=Nc2ccc(N)cc2)cc1 | 20.5 µM (active) | –
N/C(=N\N=C/c1ccc(-c2ccc(O)c(C(=O)O)c2)o1)N[N+](=O)[O-] | – | 9.45% (inactive)
COc1ccccc1CNCCc1cccc(Cl)c1 | – | 17.4% (inactive)
O=C1NC(=O)C(=Cc2cccs2)C(=O)N1 | – | 1.78% (inactive)
CC1=NNC(=O)C1Br (stereo unspecified) | – | 5.41% (inactive)
COc1cc(-c2ccc(N)c(OC)c2)ccc1N | 8.45 µM (active) | –
c1ccc2c(c1)Nc1ccccc1S2 | 17.2 µM (active) | –
